Consider 40 compounds from PubChem BioAssay (EPA / NIEHS).

“And” between values parts separate entries of the source, which are not always exact repeats. Equal entries are not always repeated. The source made the active and inactive calls. The calls were made as follows: active = hit-call score of the fitted dose curve at least 0.9, where 1 is the maximum; inactive = score below 0.9.

A short description of this experiment: BSK_3C_TissueFactor: BioMAP Diversity Plus: 3C Assay for Tissue Factor Biomarker Activity (AID 2282997). The note with it: BioMAP 3C HUVEC, tissue factor biomarker readout; actives raise or lower the signal. On the procedure:
BSK_3C is a cell-based, multiplexed-readout assay that uses umbilical vein endothelium, a human vascular primary cell, with measurements taken at 24 hours after chemical dosing in a 96-well plate.BSK_3C_TissueFactor is an assay component measured in the BSK_3C assay. It measures Tissue Factor antibody related to regulation of gene expression using ELISA technology.Data from the assay component BSK_3C_TissueFactor was analyzed into 1 assay endpoint. This assay endpoint, BSK_3C_TissueFactor, was analyzed with bidirectional fitting relative to DMSO as the negative control and baseline of activity. Using a type of binding reporter, gain or loss-of-signal activity can be used to understand changes in the signaling as they relate to the gene F3. Furthermore, this assay endpoint can be referred to as a primary readout, because this assay has produced multiple assay endpoints where this one serves a signaling function. To generalize the intended target to other relatable targets, this assay endpoint is annotated to the cytokine intended target family, where the subfamily is coagulation factor.
The levels of cell surface (or secreted, indicated by the prefix "s") biomarker endpoints were measured by ELISA. Overt cytotoxicity to cells in confluent adherent cultures (all systems other than the BT system) was assessed by measuring total protein levels using sulforhodamine B (SRB) staining in parallel cultures at the time of biomarker measurements, indicated as SRB endpoints. For proliferation assays for adherent cell types, individual cell types are cultured at sub-confluence and relative cell numbers quantified by SRB staining at time points optimized for each system (48 h: 3C and CASM3C systems; 72 h: BT and HDF3CGF systems; 96 h: SAg system). SRB was performed by staining cells with 0.1% SRB after fixation with 10% TCA and reading wells at 560 nm.Viability and proliferation of PBMC (T cells) was quantified by Alamar Blue reduction for the SAg and BT systems. For PBMC viability (referred to as PBMC Cytotoxicity within the assay endpoint names), cells were plated (75,000/well in a 96-well plate) and then chemical samples added for 1 h before addition of activators, SEB and TSST-1 (20 ng/mL final concentration each). Cells were incubated for 90 h. Then, Alamar Blue (20 uL/well) (Invitrogen, Cat DAL1100) was added for 6 h, and the plates were read with a fluorescence microplate reader at 546/580 nm (excitation/emission). For PBMC proliferation, cells were plated and activated as above but incubated for only 16 h prior to addition of Alamar Blue. Plates were read after 6 h.
Take `CCCCC=O`: the result was inactive.
On the same count and under the same terms, in the case of `CCOC(=O)CN[C@@H](C(=O)N1CC[C@H]1C(=O)NCc1ccc(/C(N)=N/O)cc1)C1CCCCC1` it was “inactive”; in that of `CCCCCCCCCCCC`, “inactive”; in that of `O=C1NS(=O)(=O)c2ccccc21`, “inactive”.
Same read-out and setting: the value for `CCCCCCCCCCCCCCC` was “inactive”.
As to `OCCN1CN(CCO)CN(CCO)C1`, the AC50 is 20 µM (active).
Regarding `OCC(CO)(CBr)CBr`, the outcome was inactive.
On to `COC1=CC(=O)C[C@@H](C)[C@]12Oc1c(Cl)c(OC)cc(OC)c1C2=O`, for which the outcome was inactive.
With `NC(=NCCCCCCN=C(N)/N=C(\N)Nc1ccc(Cl)cc1)/N=C(\N)Nc1ccc(Cl)cc1`, the half-maximal activity concentration (AC50) is 4.88 µM (active).
In the case of `Oc1ccc(Cc2ccccc2O)cc1`, the result was inactive.
In the case of `O=C(NCc1ncc(C(F)(F)F)cc1Cl)c1c(Cl)cccc1Cl`, the result was inactive.
Consider `O=C(O)C(F)(F)OC(F)(F)C(F)(F)OC(F)(F)C(F)(F)OC(F)(F)C(F)(F)C(F)(F)C(F)(F)F`, for which the AC50 was 22.3 µM (active) and 27.7 µM (active).
Regarding `CN(CCO)S(=O)(=O)C(F)(F)C(F)(F)C(F)(F)C(F)(F)C(F)(F)C(F)(F)C(F)(F)C(F)(F)F`, the outcome was inactive.
For the compound `CCC(C)c1ccccc1O` (stereo not given), the outcome was inactive.
On the same count and under the same terms, the value for `O=P(O)(O)CCC(F)(F)C(F)(F)C(F)(F)C(F)(F)C(F)(F)C(F)(F)C(F)(F)C(F)(F)F` was “inactive”.
As to `O=C(CCCN1CCC(O)(c2ccc(Cl)cc2)CC1)c1ccc(F)cc1`, the AC50 is 15.6 µM (active).
For `O=C1c2ccc(O)c(O)c2C(=O)c2c(O)ccc(O)c21`, the outcome was inactive.
`CC(C)(C)c1ccc(O)c(O)c1`: the half-maximal activity concentration (AC50) was 3.97 µM (active).
Same read-out and setting: in the case of `CCCCCc1ccc(O)cc1` it was 12 µM (active).
For the compound `CCCCC(CC)C(=O)O` (stereo not given), the outcome was inactive.
Turning to `Cc1cccc2c1ccc1ccccc12`, the AC50 was 0.0495 µM (active).
For `CN(C)c1ccc(C(=C2C=CC(=[N+](C)C)C=C2)c2ccccc2)cc1`, the AC50 is 0.0152 µM (active).
For `CC[N+](CC)(CC)Cc1ccccc1`, the outcome was inactive.
`OCC(F)(F)C(F)(F)C(F)(F)C(F)(F)C(F)(F)C(F)(F)C(F)(F)C(F)(F)C(F)(F)C(F)(F)C(F)(F)F`: the result was inactive.
On the same count and under the same terms, the value for `O=S(=O)(O)C(F)(F)C(F)(F)C(F)(F)C(F)(F)C(F)(F)C(F)(F)C(F)(F)C(F)(F)C(F)(F)C(F)(F)F` was “inactive”; that for `Oc1cc2ccccc2cc1O` was “inactive”.
For the compound `O=C(c1ccccc1)c1ccccc1`, the result was inactive.
In the case of `Cc1ccc(N=Nc2c(O)ccc3ccccc23)c(C)c1`, the concentration at half-maximal activity (AC50) is 1.97 µM (active).
For the compound `O=C(NO)c1ccccc1`, the result was inactive.
As to `O=C(CC(=O)C(F)(F)C(F)(F)C(F)(F)F)c1cccs1`, the AC50 was 29.2 µM (active) and 35.5 µM (active).
Still for that read-out and setting: in the case of `CCCCc1oc2ccccc2c1C(=O)c1cc(I)c(OCCN(CC)CC)c(I)c1` it was 10.2 µM (active).
On to `O=C(O)CCC(F)(F)C(F)(F)C(F)(F)C(F)(F)C(F)(F)F`, for which the result was inactive.
Regarding `O=P(O)(O)CCC(F)(F)C(F)(F)C(F)(F)C(F)(F)C(F)(F)C(F)(F)F`, the result was inactive.
`Cc1[nH]nc2c1N=C(c1ccccc1Cl)c1cc([N+](=O)[O-])ccc1N2`: the AC50 was 3.97 µM (active).
In the case of `C[C@]12CC[C@@H]3c4ccc(O)cc4CC[C@H]3[C@@H]1C[C@@H](O)[C@@H]2O`, the outcome was inactive.
`COc1cccc(O)c1`: the outcome was inactive.
Consider `COc1cc(OC)nc(NC(=O)NS(=O)(=O)Nc2ccccc2C(=O)N(C)C)n1`, for which the result was inactive.
On to `C=CC(C)(CCC=C(C)C)OC(C)=O` (stereo not given), for which the AC50 is 27.8 µM (active).
Take `Clc1ccc(Nc2nnc(Cc3ccncc3)c3ccccc23)cc1`: the result was inactive.
Still for that read-out and setting: the value for `O=C(O)CCC(F)(F)C(F)(F)C(F)(F)C(F)(F)C(F)(F)C(F)(F)F` was “inactive”.
